Our source for the Potency values is PubChem BioAssay (NCATS).

The nature of assay [1]: qHTS of pediatric cancer cell lines to identify multiple opportunities for drug repurposing: Primary screen for SJ-GBM2 cells (AID 1347091). The method in brief:
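Viability measured as metabolically active cells via CellTiter-Glo luminescence following 48 hours of compound exposure, 11-point dilutions in confirmatory testing. 500-1,000 cells/well plated 5 hours before dosing; controls were DMSO and 2.3 µM bortezomib.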

The nature of assay [2]: qHTS of pediatric cancer cell lines to identify multiple opportunities for drug repurposing: Primary screen for A673 cells (AID 1347092). Further: nearly all actives have a fitted effect of over 45% in size. The gist of the method: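 Titration-based qHTS on A673 cells: MIPE compounds spanned 11 points (0.78 nM to 46 µM final), NPC compounds 8 points (0.59 nM to 46 µM final). Viability after 48 h was measured by ATP luminescence.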
Assay [3] is described as follows: qHTS of pediatric cancer cell lines to identify multiple opportunities for drug repurposing: Primary screen for NB-EBc1 cells (AID 1347095). The gist of the method: (§1)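 CRCs from 8- or 11-point titrations (lowest final 0.59 nM NPC, 0.78 nM MIPE). Cell viability: CellTiter-Glo after 48 h incubation, 15 min room-temperature development, luminescence imaging.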
(In qHTS, concentration-response curves come from the screen itself.)

A short description of assay [4]: qHTS of pediatric cancer cell lines to identify multiple opportunities for drug repurposing: Primary screen for U-2 OS cells (AID 1347096). Further: nearly all actives have a fitted effect of over 50% in size. The gist of the method:
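Viability after 48 h compound treatment at 37C, 500-1,000 cells/well, read as ATP luminescence with CellTiter-Glo. Primary screens used 11-point (MIPE, 0.78 nM-46 µM) or 8-point (NPC, 0.59 nM-46 µM) final concentrations; follow-up screens used 11-point dilutions.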

The nature of assay [5]: qHTS of pediatric cancer cell lines to identify multiple opportunities for drug repurposing: Primary screen for SK-N-MC cells (AID 1347093). The gist of the method:
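Metabolically active cells were quantified by ATP-dependent luminescence (CellTiter-Glo, 15 min at room temperature) following 48 h treatment. Cells had been plated at 500-1,000 per well and settled for 5 h beforehand.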

The nature of assay [6]: qHTS of pediatric cancer cell lines to identify multiple opportunities for drug repurposing: Primary screen for BT-37 cells (AID 1347094). The gist of the method: as §1

Records with an inconclusive call do not appear. Active and inactive are the calls of the source. The call rests on the fitted dose curve; in most records, active means well fitted curve in the direction sought with a large enough effect; inconclusive means small, poorly fitted or top-dose-only effect, or another doubt; inactive means no such curve, though single readings can be large; an effect the other way counts as inactive or inconclusive.
Potency means the concentration at half of the fitted maximal effect.

As for `CC1=C[C@@H]2[C@@H]([C@@H](O)C[C@@]3(C)[C@H]2C[C@@H](C)[C@]3(O)C(=O)CO)[C@@]2(C)Cc3cnn(-c4ccccc4)c3C=C12`, the Potency in assay [1] is 20.9 µM (active); in assay [2], 18.7 µM (active); in assay [3] it was 23.5 µM (active). For the same compound, the Potency result in assay [4] was “inactive”.
Take `CC1C(=O)OC2C(O)C34C5CC(C(C)(C)C)C36C(OC(=O)C6O)OC4(C(=O)O5)C12O` (stereo not given): the Potency result in assay [1] and in assay [4] was “inactive” each time. The Potency was 18.7 µM (active) in assay [2], 29.6 µM (active) in assay [5] and 14.8 µM (active) in assay [3].
Regarding `NC1(C(=O)N[C@@H](CCO)c2ccc(Cl)cc2)CCN(c2ncnc3[nH]ccc23)CC1`, the Potency was 18.7 µM (active) in assay [2] and 0.372 µM (active) in assay [5].
In the case of `c1ccc(-c2oc3ncnc(NC[C@@H]4CCCO4)c3c2-c2ccccc2)cc1`, the Potency in assay [2] was 23.5 µM (active). The Potency entry in assay [4] was “inactive”.
For `O=C(O)c1ccc(O)c2ncc(N3CCOCC3)cc12`, the values for the Potency in assay [5] and in assay [3] were 18.7 µM (active) and 20.9 µM (active), respectively.
Turning to `COc1cc2nccc(Oc3ccc(NC(=O)Nc4ccc(F)cc4F)c(F)c3)c2cc1OC`, the Potency was 2.96 µM (active) in assay [1], 3.72 µM (active) in assay [5] and 2.35 µM (active) in assay [3]. Besides, the Potency entry in assay [6] and in assay [4] was “inactive” in each case.
Turning to `C=C1[C@H](n2cnc3c(=O)[nH]c(N)nc32)C[C@H](O)[C@H]1CO`, the Potency is 0.0235 µM (active) in assay [1], 21.7 µM (active) in assay [6] and 2.09 µM (active) in assay [3]. Besides, in assay [4], the Potency result is “inactive”.
For `CN(C(Cc1ccc(OS(=O)(=O)c2cccc3cnccc23)cc1)C(=O)N1CCN(c2ccccc2)CC1)S(=O)(=O)c1cccc2cnccc12` (stereo not given), the results for the Potency in assay [2] and in assay [5] were 18.7 µM (active) and 0.418 µM (active), respectively. Also, in assay [6], the Potency entry is “inactive”.
Take `Cc1csc(-c2nnc(Nc3ccc(Oc4ncccc4-c4ccnc(N)n4)cc3)c3ccccc23)c1`: the Potency in assay [1] is 0.003 µM (active); in assay [5] it was 0.0037 µM (active). In assay [4], the Potency result is “inactive”.
Take `CC(=O)Nc1cccc(-n2c(=O)n(C3CC3)c(=O)c3c(Nc4ccc(I)cc4F)n(C)c(=O)c(C)c32)c1`: the Potency entry in assay [1] and in assay [6] was “inactive” throughout. Besides, the Potency in assay [5] was 7.43 µM (active).
Regarding `CN(C)N=Nc1nc[nH]c1C(N)=O`, the Potency result in assay [2] and in assay [4] was “inactive” in each case.
Take `CN1C(=O)C[C@H](C(=O)N[C@@H](Cc2cnc[nH]2)C(=O)N2CCC[C@@H]2C(N)=O)NC1=O`: the Potency entry in assay [1] and in assay [4] was “inactive” in each case. Also, the Potency in assay [6] was 24.3 µM (active).
For the compound `COc1cc2ncn(-c3cc(OCc4ccccc4S(C)(=O)=O)c(C#N)s3)c2cc1OC`, the Potency in assay [5] was 13.2 µM (active). Further, the Potency entry in assay [6] and in assay [4] was “inactive” each time.
Take `C[C@@]1(c2cc(-c3cncnc3)c(F)cc2F)CCSC(N)=N1`: the Potency is 4.69 µM (active) in assay [1], 2.96 µM (active) in assay [5], 3.06 µM (active) in assay [6] and 8.33 µM (active) in assay [3]. Moreover, in assay [4], the Potency entry was “inactive”.
Regarding `O=C(CCCN1CCN(c2ccc(F)cc2)CC1)NC1c2ccccc2CSc2ccccc21` (stereo not given), in assay [2], the Potency is 11.8 µM (active).
For the compound `CC(O)=C(C#N)C(=O)Nc1ccc(C(F)(F)F)cc1`, the values for the Potency in assay [2], in assay [5] and in assay [3] were 18.7 µM (active), 4.69 µM (active) and 4.18 µM (active), respectively. Also, the Potency entry in assay [4] is “inactive”.
For the compound `CN(C)CCOc1ccc(-c2nc(-c3ccc4c(c3)CCC4=NO)c(-c3ccncc3)[nH]2)cc1`, the Potency in assay [1] was 23.5 µM (active); in assay [2], 18.7 µM (active); in assay [6] it was 30.6 µM (active). Further, the Potency entry in assay [3] was “inactive”.
Turning to `CC[C@@H]([C@H](C)O)n1ncn(-c2ccc(N3CCN(c4ccc(OCC5CO[C@@](Cn6cncn6)(c6ccc(F)cc6F)C5)cc4)CC3)cc2)c1=O` (stereo not given in full), the Potency in assay [1] was 18.7 µM (active); in assay [2], 18.7 µM (active); in assay [5] it was 16.6 µM (active); in assay [3], 20.9 µM (active). Besides, the Potency result in assay [4] was “inactive”.
In the case of `Cc1ccc(C2=Nc3ccc(Cl)cc3OC2)cc1`, the Potency in assay [1] is 23.5 µM (active); in assay [2], 18.7 µM (active). In addition, the Potency entry in assay [4] was “inactive”.
Consider `COc1cc2nccc(Oc3ccc(NC(=O)Nc4cc(C)on4)c(Cl)c3)c2cc1OC`, for which the Potency in assay [1] is 14.8 µM (active); in assay [6] it was 24.3 µM (active); in assay [3] it was 13.2 µM (active); in assay [4], 18.7 µM (active).
In the case of `COc1cc(CNC(=O)CCCCC=CC(C)C)ccc1O`, the Potency entry in assay [1], in assay [5], in assay [6], in assay [3] and in assay [4] was “inactive” in each case.
As to `C[C@H](c1ccc(F)cc1CCCC(=O)O)N(c1cc(F)ccc1F)S(=O)(=O)c1ccc(Cl)cc1`, the Potency in assay [2] is 18.7 µM (active); in assay [5], 3.72 µM (active). Further, the Potency entry in assay [3] and in assay [4] was “inactive” in each case.
In the case of `CCC(=C(CC)c1ccc(O)cc1)c1ccc(O)cc1`, the figures for the Potency in assay [2], in assay [5] and in assay [6] were 18.7 µM (active), 4.18 µM (active) and 21.7 µM (active), respectively. The Potency result in assay [4] was “inactive”.
For `Fc1ccc(CNc2ncnc3ccc(F)cc23)cc1`, the Potency entry in assay [1] and in assay [4] was “inactive” each time. For the same compound, the Potency is 9.35 µM (active) in assay [2] and 16.6 µM (active) in assay [5].
With `CCc1cccc(CC)c1NC(=O)N1Cc2[nH]nc(NC(=O)c3ccc(N4CCN(C)CC4)cc3)c2C1`, in assay [2], the Potency was 14.8 µM (active). For the same compound, the Potency entry in assay [6] and in assay [3] was “inactive” throughout.
`Cn1c(=O)c(Oc2ccc(F)cc2F)cc2cnc(NC3CCOCC3)nc21`: the Potency result in assay [1], in assay [2], in assay [5], in assay [6] and in assay [4] was “inactive” each time.
In the case of `CCn1c(-c2nonc2N)nc2cncc(CNC3CCNCC3)c21`, the Potency in assay [2] was 14.8 µM (active). The Potency entry in assay [5], in assay [6] and in assay [4] was “inactive” each time.
Take `O=C(O)CCNc1cc(N2CCc3ccccc3CC2)nc(-c2ccccn2)n1`: in assay [1], the Potency result is “inactive”. In addition, the Potency in assay [2] was 18.7 µM (active); in assay [5], 23.5 µM (active); in assay [3] it was 23.5 µM (active).
